Reference: PubChem BioAssay (Tox21)
A number with no mark means an inactive call. Activity calls are given as the source filed them. The call rests on the fitted dose curve; in most records, active means well fitted activation curve with a large enough effect in the repeat runs; inconclusive means weak or mixed curves; inactive means flat fitted curve, though single readings scatter.
On the % scale 0 is the no-effect control and ±100 the full control effect.

Assay: A CellTox Green Cytotoxicity Assay to monitor cytotoxicity in HepG2 cells - 0 hour (AID 1224882); further: nearly all actives have a fitted effect of over 35% in size
Settings: CellTox Green fluorescence; series mostly up to 76.8 µM
From the text: National Center for Advancing Translational Sciences [NCATS]
NIH Chemical Genomics Center [NCGC]
U.S. Environmental Protection Agency [EPA]
National Institutes of Environmental Health Sciences [NIEHS]
National Toxicology Program [NTP]
Cell-based models are critical for drug discovery. Determining the natural cytotoxic effects resulting from test compounds is an essential research activity. A CellTox Green Cytotoxicity Assay to monitor cytotoxicity in real time of continues cell culture during 40 hours of the compound treatment was used to screen Tox21 10K library compounds in HepG2 cells. CellTox Green Cytotoxicity Assay is a nonlytic, homogeneous, biofluorescent method to measure cytotoxicity in cell culture after experimental manipulation. The assay system uses a proprietary asymmetric cyanine dye that is excluded from viable cells but preferentially stains the dead cell's DNA. […] Viable cells produce no appreciable increases in fluorescence. Therefore, the fluorescence signal produced by the binding interaction with dead cell DNA is proportional to cytotoxicity.
The mixture of HepG2 cell suspension and reagents were dispensed at 600cells/6 ul/well in 1536-well tissue culture treated black solid bottom plates using a Multidrop dispenser. After the assay plates were incubated at a 37 C/5% CO2 incubator for 5 hours, 23 nL of compounds dissolved in DMSO, positive and negative controls was transferred to the assay plate by a pintool work station. The plates were incubated at 37 C for 40 hours. The fluorescence intensity were measured at 0h, 8h, 16h, 24h, 32h and 40h time points using ViewLux plate reader during compound treatment.
For `CCO[Si](CCCS)(OCC)OCC`, the outcome was “inactive”. In the case of `CC(C)NCC(O)COc1ccc(COCCOC(C)C)cc1` (stereo not given), the outcome is reported as “inactive”. With `CCOC(=O)/C=C/c1ccccc1` the outcome was “inactive”. For `BrCCCCCBr`, the outcome was “inactive”. In the case of `CCCCCCCCOS(=O)(=O)O`, the outcome is reported as “inactive”. In the case of `CN(C)c1ccc(C=O)cc1`, the outcome is reported as “inactive”. For `O=C(O)c1cc(Cl)cc([N+](=O)[O-])c1Cl`, the outcome was “inactive”. With `O=C1c2ccccc2C(=O)c2cc(S(=O)(=O)O)ccc21` the outcome was “inactive”. In the case of `O=C(c1ccc(O)cc1)c1ccc(O)c(O)c1O`, the outcome is reported as “inactive”. In the case of `COc1ccc(S(=O)(=O)N2c3ccc(Cl)cc3[C@@](O)(c3ccccc3Cl)[C@H]2C(=O)N2CCC[C@@H]2C(N)=O)cc1OC`, the outcome is reported as “inactive”. In the case of `COCCOC(=O)C1=C(C)NC(C)=C(C(=O)OC(C)C)C1c1cccc([N+](=O)[O-])c1` (stereo not given), the outcome is reported as “inactive”. For `CCN1CCc2nc(N)oc2CC1`, the outcome was “inactive”. For `CNS(=O)(=O)CCc1ccc2[nH]cc(C3CCN(C)CC3)c2c1`, the outcome was “inactive”. With `CN(C)CCOCCO` the outcome was “inactive”. For `CCC(CC)CO`, the outcome was “inactive”. In the case of `C=C(C)C(=O)OCCNC(C)(C)C`, the outcome is reported as “inactive”. In the case of `CCC(C=O)CC`, the outcome is reported as “inactive”. With `CC(C)=CCOC(=O)c1ccccc1` the outcome was “inactive”. In the case of `N#Cc1ccc(C(=O)O)cc1`, the outcome is reported as “inactive”. For `CC(=O)Nc1cccc(C)c1`, the outcome was “inactive”. For `CCCCCOC(=O)CCC`, the outcome was “inactive”. For `CN(C)C(=O)CNC(=O)Cc1ccccc1`, the outcome was “inactive”. In the case of `Cc1ccc(S(=O)(=O)O)c(C)c1`, the outcome is reported as “inactive”. For `CCCCCCOc1ccccc1C(N)=O`, the outcome was “inactive”. For `O=S(=O)(O)c1ccc2cc(O)c(S(=O)(=O)O)cc2c1`, the outcome was “inactive”. For `C[Si](C)=O`, the cytotoxicity was -2.11% [at 6.97 µM]. With `Cc1cccc(OCC(O)CNC(C)(C)C)c1C` (stereo not given) the outcome was “inactive”. For `O=C(O)CCSSCCC(=O)O`, the outcome was “inactive”. In the case of `COc1ccc2c(c1OC)C(=O)O[C@@H]2[C@H]1c2c(cc3c(c2OC)OCO3)CCN1C`, the outcome is reported as “inactive”. In the case of `CCCCCCCCC(=O)Cl`, the outcome is reported as “inactive”. In the case of `CO[C@@H]1[C@@H](OC(N)=O)[C@@H](O)[C@H](Oc2ccc3c(O)c(NC(=O)c4ccc(O)c(CC=C(C)C)c4)c(=O)oc3c2C)OC1(C)C`, the outcome is reported as “inactive”. With `NCCN1CCOCC1` the outcome was “inactive”. With `O=C(/N=N/C(=O)OCc1ccccc1)OCc1ccccc1` the outcome was “inactive”. In the case of `CC1COc2ccccc2N1` (stereo not given), the outcome is reported as “inactive”. `Cc1nc2n(c(=O)c1CCN1CCC(c3noc4cc(F)ccc34)CC1)CCC[C@H]2O` gave a cytotoxicity of -4% [at 15.8 µM]. For `Oc1cn2c(n1)Nc1ccc(Cl)c(Cl)c1C2`, the cytotoxicity was 3.67% [at 15.8 µM]. For `CCOCCOCCOCC`, the outcome was “inactive”. For `CCc1ccc(C=O)cc1`, the outcome was “inactive”. In the case of `NS(=O)(=O)c1cc2c(cc1Cl)CN(C1CCCCC1)C2=O`, the outcome is reported as “inactive”. With `COc1ccc(Br)c(C)c1` the outcome was “inactive”.
